GDH-TPI counter-1 = GDH-TPI coupling enzyme inhibitors, primary screen, artefact control for M. tuberculosis FBA inhibitor project, biochemical, absorbance, full deck | inhibition, % at 4.8 µM | actives 1.2% (n = 360,000) | GDH-TPI coupled enzyme counterscreen, NADH absorbance | AID 588335, 2011; in the data active means inhibition above about 30%;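 further: 0% = DMSO wells and 100% = wells lacking the enzyme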
FBA Mtb inh = Mtb FBA enzyme inhibitors, primary screen, biochemical, fluorescence, strain H37Rv. inhibition, % at 1 µM. purified M. tuberculosis FBA, fluorescence read-out. actives 2.3% (n = 360,000). Fructose-bisphosphate aldolase (Mycobacterium tuberculosis (strain ATCC 25618 / H37Rv)), …. AID 588726, 2011;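 further: 0% = vehicle and 100% = reference inhibitor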
Vc quorum ag = inducers of Vibrio cholerae quorum light production without autoinducers, primary screen, BH1578 luxS cqsA deficient, single point; actives 0.16% (n = 350,000); activation, % at 18.7 µM; V. cholerae BH1578 lux reporter, luminescence, 6 h; in the data active means activation mostly above about 9.7%, no sharp cut-off
Rv3671c inh = Rv3671c serine protease inhibitors, primary screen, biochemical, fluorescence polarization, M. tuberculosis H37Rv; P9WHR9; inhibition, % at 5.96 µM; actives 0.048% (n = 320,000); in the data active means inhibition above about 38%;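 further: extracellular domain of Rv3671c used as enzyme; 0% = enzyme with DMSO and 100% = no enzyme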
RecA splice inh = Mtb RecA intein splicing inhibitors, primary screen, biochemical, fluorescence, HTS | cell-free RecA intein splicing | inhibition, % (test concentration not listed) | Protein RecA (Mycobacterium tuberculosis (strain ATCC 25618 / H37Rv)), P9WHJ3 | actives 0.75% (n = 290,000); in the data active means inhibition above about 30%;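 further: 0% = vehicle wells and 100% = reference inhibitor control wells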
Mtb UGM inh = M. tuberculosis UGM enzyme inhibitors, primary screen, biochemical, fluorescence polarization, single point | UDP-galactopyranose mutase (Mycobacterium tuberculosis (strain ATCC 25618 / H37Rv)), … | purified UGM, fluorescence polarization probe displacement | inhibition, % at 10 µM | actives 0.06% (n = 320,000); in the data active means inhibition above about 10%, passing the limit was not always enough
Mtb FBA confirm = M. tuberculosis aldolase blockers, biochemical, fluorescence, strain H37Rv, confirmation. actives 78% (n = 5,600). inhibition, % at 1 µM. purified M. tuberculosis FBA, fluorescence read-out. AID 651616, 2012. shares compounds with FBA Mtb inh;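 further: 0% = vehicle wells and 100% = reference inhibitor wells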
GDH-TPI counter-2 = GDH-TPI coupling enzyme inhibitors, artefact control for M. tuberculosis FBA inhibitor project, biochemical, fluorescence, high throughput; shares compounds with FBA Mtb inh; GDH-TPI coupled enzyme counterscreen; inhibition, % at 1 µM; actives 81% (n = 5,600); in the data active means inhibition above about 10%
The depositor's hits bear a star; i = inactive; x = no result shown; + = active, no number. An excerpt weighted towards active compounds, which were near 4.1% of everything screened. Unless noted, no stated cut-off is given here; in the data, active means inhibition above about 27%; inactive means the rest.

SMILES	GDH-TPI counter-1	FBA Mtb inh	Vc quorum ag	Rv3671c inh	RecA splice inh	Mtb UGM inh	Mtb FBA confirm	GDH-TPI counter-2
O=C(O)CCC(=O)N1CCN(c2nc(-c3ccccc3)c3ccccc3n2)CC1	11	13	i	-1	-49	-1	x	x
C=COCCCNc1ncnc2sc(-c3ccccc3)cc12	13	38*	i	-18	5	1	51*	40*
CN1C(=O)c2ccc(NC(=O)CCS(=O)(=O)c3ccccc3)cc2C1=O	4	35*	i	2	-3	-2	83*	61*
Cc1cc(NCc2ccccc2)n2ncc(-c3ccccc3)c2n1	13	28*	i	-4	6	-1	123*	123*
O=C(c1cc(-c2cccs2)nc2ccccc12)N1CCN(S(=O)(=O)c2cccc(F)c2)CC1	15	38*	-1	-16	1	1	123*	92*
Cc1ccc2cc3cc(C(=O)NC4CCCCC4)oc3nc2c1	14	39*	-1	1	1	0	+	+
COc1ccc(-c2cnc(C(N)=O)c(=O)[nH]2)cc1	14	65*	0	x	x	x	71*	60*
Cc1ccc(NC(=O)/C(=C\c2cccnc2)NC(=O)c2ccccc2)cc1	0	1	-1	-1	-3	1	x	x
Cc1nnc(C)n1N1C(=O)c2cccc3cccc(c23)C1=O	24	62*	i	10	-1	-1	17	10*
CN1CCN(c2nc3cc(N4CCOCC4)ccc3s2)CC1	-13	2	0	x	x	x	x	x
Cc1cccc(NC(=O)c2nc[nH]c2C(=O)N[C@@H](C)CO)c1	-3	-4	0	x	x	x	x	x
COCCCNC(=O)c1cc2c(-c3ccc(Cl)cc3)nn(C)c2s1	20	74*	0	-28	4	2	77*	73*
Cc1cc(NC2CCCC2)n2ncc(-c3ccccc3)c2n1	7	17	1	-4	-2	4	x	x
O=C(Nc1ccc2c(c1)nc1n2CCN(Cc2ccccc2)C1)NC1CCCCC1	8	80*	i	-2	13	-4	16	11*
C#CCn1c(=NC(=O)c2sc3ccccc3c2Cl)sc2cc(S(N)(=O)=O)ccc21	42*	39*	0	-131	-5	-2	+	+
c1ccc(CNc2nc(Oc3ccncc3)c3sccc3n2)cc1	2	39*	-1	x	x	x	+	+
CC1=C(CC(=O)O)c2cc(F)ccc2/C1=C/c1ccc(S(C)=O)cc1 (stereo unspecified)	17	0	0	0	2	-1	x	x
COc1ccc(-c2oc3ncnc(NCCCN4CCOCC4)c3c2-c2ccc(OC)cc2)cc1	14	108*	0	-1	-1	2	+	+
O=C(c1cccn2c(=O)c3cc(Cl)ccc3nc12)N1CCC2(CC1)OCCO2	21	34*	0	-3	-176	1	46*	39*
COc1ccc(/C=N/NC(=O)c2nc(-c3ccccc3)n(-c3ccccc3)n2)c(O)c1	25	17	0	7	1	1	x	x
COCCCNC(=S)N(CCO)Cc1cc2cc3c(cc2[nH]c1=O)OCO3	21	31*	0	x	0	-2	+	+
Cc1cc(OC(C)C(=O)NC2CCN(Cc3ccccc3)CC2)c2c(C)cc(=O)oc2c1 (stereo unspecified)	1	10	0	-6	-2	-1	x	x
COc1ccccc1C(=O)NNC(=O)C1CCN(C(=O)OC(C)(C)C)CC1	4	1	-1	-3	-1	2	x	x

Screens: PubChem, several laboratories
